Shown are actives, neighbours in structure and some others; about 3.1% of the full set was active somewhere.
PAFAH2 FP inh = PAFAH2 enzyme inhibitors, primary screen, biochemical, fluorescence polarization, human. AID 492956, 2010. 340,000 compounds, 0.99% hits. recombinant PAFAH2, FP-rhodamine activity probe. inhibition, % at 3.39 µM;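 active = inhibition above the mean over all tested compounds plus 3 SD, cut at about 30% in these data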;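 also: inhibitors block probe labeling of enzyme so polarization drops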
Rin1-Abl PPI inh = inhibitors of Rin1-Abl protein binding, primary screen, biochemical, TR-FRET; Tyrosine-protein kinase ABL1 (Homo sapiens) + Ras and Rab interactor 1 (Homo sapiens), …; inhibition, % at 7.35 µM; 360,000 compounds, 0.4% hits; AID 588664, 2011; in the data active = inhibition above about 5%, passing the limit was not always enough
PAFAH1B2 inh = PAFAH1B2 enzyme inhibitors, primary screen, biochemical, fluorescence polarization, human | inhibition, % at 3.39 µM | AID 492953, 2010 | recombinant PAFAH1B2, FP-rhodamine activity probe | Platelet-activating factor acetylhydrolase IB subunit alpha2 (Homo sapiens), P68402 | 340,000 compounds, 1.2% hits;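 active = inhibition above the mean of all tested compounds plus 3 SD, cut at about 24% in these data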
pPAFAH inh = pPAFAH enzyme inhibitors, primary screen, biochemical, fluorescence polarization, human; Platelet-activating factor acetylhydrolase (Homo sapiens), Q13093; recombinant pPAFAH, FP-rhodamine probe fluorescence polarization; inhibition, % at 3.39 µM; 330,000 compounds, 1.5% hits; AID 463082, 2010;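 active = inhibition above the mean inhibition across the screen plus 3 SD, cut at about 25% in these data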;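 also: inhibitors block binding of the rhodamine activity-based probe so polarization drops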
E coli Lon inh = inhibitors of E. coli Lon protease, primary screen, biochemical, fluorescence polarization. purified E. coli Lon protease. P0A9M0. 360,000 compounds, 0.42% hits. AID 602123, 2011. inhibition, % at 7.94 µM; in the data active = inhibition above about 13%, passing the limit was not always enough
Target sequence (P0A9M0 whole entry, looked up): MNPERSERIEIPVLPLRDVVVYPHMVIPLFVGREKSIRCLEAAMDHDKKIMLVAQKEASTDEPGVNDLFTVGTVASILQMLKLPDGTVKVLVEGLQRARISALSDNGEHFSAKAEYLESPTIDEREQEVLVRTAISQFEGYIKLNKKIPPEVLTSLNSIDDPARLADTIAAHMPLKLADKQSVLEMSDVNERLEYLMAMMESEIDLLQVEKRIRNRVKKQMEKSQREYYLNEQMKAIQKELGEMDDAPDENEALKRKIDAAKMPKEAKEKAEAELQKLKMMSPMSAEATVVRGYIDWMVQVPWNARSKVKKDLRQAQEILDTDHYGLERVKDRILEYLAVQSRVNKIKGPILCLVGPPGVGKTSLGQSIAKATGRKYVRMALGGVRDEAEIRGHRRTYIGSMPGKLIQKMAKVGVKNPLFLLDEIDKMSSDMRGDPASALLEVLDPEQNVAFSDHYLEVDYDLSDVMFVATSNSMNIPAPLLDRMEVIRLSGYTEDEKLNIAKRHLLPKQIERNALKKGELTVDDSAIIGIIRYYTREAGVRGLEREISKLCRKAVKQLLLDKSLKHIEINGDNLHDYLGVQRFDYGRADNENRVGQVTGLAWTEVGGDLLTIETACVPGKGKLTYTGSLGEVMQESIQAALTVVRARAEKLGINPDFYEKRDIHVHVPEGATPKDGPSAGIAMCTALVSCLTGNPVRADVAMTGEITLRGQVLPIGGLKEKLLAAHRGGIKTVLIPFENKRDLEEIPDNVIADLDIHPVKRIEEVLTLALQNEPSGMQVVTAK
PAFAH1B3 FP inh = PAFAH1B3 enzyme inhibitors, primary screen, biochemical, fluorescence polarization, human; Platelet-activating factor acetylhydrolase IB subunit alpha1 (Homo sapiens), Q15102; recombinant PAFAH1B3, FP-rhodamine probe; inhibition, % at 3.39 µM; 340,000 compounds, 0.28% hits; AID 492972, 2010;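 active = inhibition above the screen-wide average of all tested compounds plus 3 SD, cut at about 25% in these data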
E coli Lon conf = E. coli Lon protease inhibitor retest, confirmation, biochemical, fluorescence polarization; purified E. coli Lon; shares compounds with E coli Lon inh; 1,400 compounds, 31% hits; AID 602230, 2012; inhibition, % at 7.94 µM; in the data active = inhibition above about 16%
Each line names hits and unclear results; the compound was inactive in the other large screens (follow-up assays come after a bar, where shown).

O=C(CSCc1ccc(Br)cc1)NCc1ccccn1	none
COC(=O)C1CCN(C(=O)COC(=O)/C=C/c2ccc(O)c(OC)c2)CC1	none
CCCN1C(=O)c2cccc3c(N4CCCCC4)ccc(c23)C1=O	E coli Lon inh 74 | E coli Lon conf inactive
Cc1nc2ccccc2n2c(O)c(CC(=O)O)cc12	pPAFAH inh 27, E coli Lon inh 148 | E coli Lon conf 119
COc1ccc(CN2CCC(n3nccc3NC(=O)CCc3ccccc3)CC2)c(C)c1C	none (no result: pPAFAH inh)
Cc1nn(-c2ccccc2)c(N2CCCC2)c1/C=N/Nc1ccc(S(=O)(=O)Nc2ccccc2)cc1[N+](=O)[O-]	none
Cc1cc(NC(=O)COC(=O)c2cc(S(=O)(=O)N3CCOCC3)ccc2N2CCCCC2)no1	E coli Lon inh 54 | E coli Lon conf inactive
COc1ccc2c3c(cccc13)C(=O)N(O)C2=O	E coli Lon inh 38 | E coli Lon conf 87
Cc1ccc(OCCC(=O)NNC(=O)c2ccccc2F)cc1	none
O=C1c2ccc3c4c(ccc(c24)C(=O)N1CCCCO)C(=O)N(CCCCO)C3=O	E coli Lon inh 50 (no result: pPAFAH inh) | E coli Lon conf 50
Cc1cc2cc(CNC(=S)Nc3ccc(OC(F)(F)F)cc3)ccc2n1C	E coli Lon inh 19 | E coli Lon conf 19
Cc1cccc(/C=N/NC(=O)C(C)Nc2cccc3ccccc23)n1 (configuration not stated)	E coli Lon inh 61 | E coli Lon conf 105
CCOC(=O)N1CCN(C(=O)c2ccccc2NC(=O)c2ccc(F)cc2)CC1	none
CC(=O)Nc1ccc(S(=O)(=O)NCc2ccc3[nH]c(C)cc3c2)cc1	E coli Lon inh 19 | E coli Lon conf inactive
COC(=O)c1ccc(NC(=O)CSc2nc3cccnc3n2C)cc1	none
Nc1ncnc2c1ncn2[C@@H]1O[C@H](C(=O)N2CCC[C@@H]2C(=O)OCc2ccccc2)[C@@H](O)[C@H]1O	none (no result: PAFAH2 FP inh, PAFAH1B2 inh, pPAFAH inh, PAFAH1B3 FP inh)
Cc1cccc(C(=O)OC(C)C(=O)Nc2ccc(S(=O)(=O)N3CCCC3)cc2)c1O (configuration not stated)	none
CCN(CC)S(=O)(=O)c1ccc(C(=O)OCC(=O)NC2CCCC2)cc1	none
Oc1ccc(/C=N\Nc2cc(N3CCOCC3)nc(N3CCOCC3)n2)c(O)c1	none
CCCCN(C)C(=O)c1sc(=O)n(CC(=O)c2ccccc2OC)c1C	none (no result: PAFAH2 FP inh, PAFAH1B2 inh, pPAFAH inh, PAFAH1B3 FP inh)
O=C(c1nc[nH]c1C(=O)N1CCc2ccccc2C1)N1CCc2ccccc2C1	none
COc1ccc(CN(C)C(C)C(=O)N(C)CC(=O)Nc2ccc(C)cc2)cc1F (configuration not stated)	none
Clc1ccccc1C1=CC(c2ccco2)n2ncnc2N1 (configuration not stated)	E coli Lon inh 31 | E coli Lon conf inactive
Clc1ccc(C2=CC(c3ccco3)n3ncnc3N2)cc1 (configuration not stated)	E coli Lon inh 139 | E coli Lon conf 75
CC1(C)CC(=O)c2c(O)cc(O)cc2O1	none
O=C1c2ccccc2C(=O)c2c1cccc2N(CCO)CCO	E coli Lon inh 27 | E coli Lon conf 20
O=C(NC1CCCCC1)c1cc(S(=O)(=O)N2CCCCC2)ccc1N1CCOCC1	E coli Lon inh 20 | E coli Lon conf inactive
COc1ccccc1CNC(=O)CCS(=O)(=O)Cc1ccc(C)cc1	none
COc1ccccc1N1C(=O)c2cccc3c(N(C)CCO)ccc(c23)C1=O	E coli Lon inh 176 | E coli Lon conf 76
CN(C)S(=O)(=O)c1cccc(NC(=S)N(CCC#N)Cc2cccnc2)c1	none
CCCCNc1ccc2c3c(cccc13)C(=O)N(CCCC)C2=O	PAFAH2 FP inh 34, E coli Lon inh 135, PAFAH1B3 FP inh 31 (no result: pPAFAH inh) | E coli Lon conf inactive
